Source: PubChem
Only some compounds are listed: those with a hit (about 7.3% of all), similar ones and a draw of the others.
Rab9 promoter act – activates the Rab9 promoter; 320,000 compounds, 2.8% hits; Potency, µM (highest dose often 9.22 µM), for the others: top-dose activation, negative = inhibition, usual class: activators; AID 485297; Huh7 Rab9 promoter-luciferase reporter, luminescence, 24 h; note: % of control where 0% means no effect; nearly all actives have a fitted effect of over 60% in size
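Luminescence read-out: Huh7 cells stably expressing Rab9-luciferase, treated 24 h with compound at 37 °C, then lysed with luciferase reagent for 10 min at ambient before reading.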
SMN2 splice enh – SMN2 splice variant enhancement | 210,000 compounds, 2.8% hits | AID 1458 | Potency, µM (highest dose often 46.1 µM), for inactives: at the highest dose activity change, positive = activation, actives largely listed as activators | HEK293 SMN2-luciferase splicing reporter, luminescence, 30-36 h; note: % of control where 0% means no effect; nearly all actives have a fitted effect of over 55% in size
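qHTS luciferase splicing reporter: luminescence rises when SMN2 exon 7 is included in transfected HEK293 cells. Compound exposure lasted 30-36 h at 37C, with 4.5 mM final sodium butyrate as control, followed by a ONE-Glo read.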
ELG1 genotox – inducers of genotoxicity in HEK293T ELG1-luciferase cells | 330,000 compounds, 1.3% hits | Potency, µM (titrated, usually from 46 µM), for the others: top-dose activity change, positive = activation, usual class: activators | HEK293T ELG1-luciferase reporter, luminescence, 16 h; note: % of control where 0% means no effect; nearly all actives have a fitted effect of over 60% in size
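Genotoxicity was scored as increased ELG1-luciferase reporter signal, measured by ONE-Glo luminescence (30 min, room temperature). Compound or vehicle exposure of the HEK293T reporter cells lasted 16 hr at 37°C.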
KinaseGlo FLuc – counter-screen: inhibitors of Kinase-Glo firefly luciferase; Q27757; Kinase-Glo luciferase, ATP luminescence, 8 min; Potency, µM (titrated, usually from 38.3 µM), inactives show at the highest dose activity change, negative = inhibition, usual class: inhibitors; 200,000 compounds, 0.28% hits; AID 1379; note: % is set by controls: 0 for no effect and ±100 for the full control effect; nearly all actives have a fitted effect of over 60% in size
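Substrate mix (final 50 mM imidazole pH 7.2, 50 mM KCl, 7 mM MgCl2, 10 uM ATP, 0.01% Tween 20, 0.05% BSA) plus pin-tool compound, then Kinase-Glo detection mix; 8 min ambient, luminescence read.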
FLuc counter – inhibits or activates purified firefly luciferase, miR-21 counter-screen; P08659; purified FLuc, Km substrates, luminescence inhibition; Potency, µM (doses to about 57.5 µM), for the others: top-dose activity change, negative = inhibition, usual class: inhibitors; 360,000 compounds, 6.9% hits; AID 588342;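 note: plate controls were vehicle for no effect and reference inhibitor for full effect; nearly all actives have a fitted effect of over 55% in size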
Target sequence (P08659 whole entry, looked up): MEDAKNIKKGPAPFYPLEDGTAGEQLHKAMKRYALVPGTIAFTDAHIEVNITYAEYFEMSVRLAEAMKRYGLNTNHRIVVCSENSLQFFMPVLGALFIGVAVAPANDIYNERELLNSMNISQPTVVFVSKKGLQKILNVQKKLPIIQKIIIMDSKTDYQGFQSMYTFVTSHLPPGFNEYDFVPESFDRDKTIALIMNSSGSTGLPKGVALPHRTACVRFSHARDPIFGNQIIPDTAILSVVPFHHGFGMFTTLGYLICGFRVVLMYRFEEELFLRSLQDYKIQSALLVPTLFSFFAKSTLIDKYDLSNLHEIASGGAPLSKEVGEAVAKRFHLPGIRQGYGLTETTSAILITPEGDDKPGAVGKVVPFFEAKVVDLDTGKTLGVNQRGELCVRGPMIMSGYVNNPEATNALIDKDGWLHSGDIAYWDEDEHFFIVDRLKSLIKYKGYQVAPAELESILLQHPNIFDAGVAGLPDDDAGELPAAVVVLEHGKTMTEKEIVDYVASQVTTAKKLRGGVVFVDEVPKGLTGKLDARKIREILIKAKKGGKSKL
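Purified P. pyralis luciferase, 10 nM final, with Km-level 10 uM D-luciferin and 10 uM ATP in 50 mM Tris acetate pH 7.5, 10 mM Mg acetate, 0.01% Tween-20, 0.05% BSA; 6-point qHTS titration about 60 µM downward; luminescence read.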
NPC1 prom act – NPC1 promoter activation; Huh7 NPC1 promoter luciferase reporter, 24 h; Potency, µM (highest dose often 9.22 µM), for the others: at the top dose activation, usual class: activators; 320,000 compounds, 2.4% hits; note: % of control where 0% means no effect; nearly all actives have a fitted effect of over 60% in size
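Stable NPC1-promoter luciferase Huh7 line; cpd (DMSO) 24 h, 37 °C, 5% CO2; Amplite luciferase reagent 10 min RT; luminescence readout. qHTS format.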
Starred values were filed as active, the others as inactive; ? = inconclusive; . = not tested or not shown; ! = a repeat was not active. Calls come from the whole dose curve; as a rule, active = well fitted curve in the direction sought with a large enough effect; inconclusive = small, poorly fitted or top-dose-only effect, or another doubt; inactive = no such curve, though single readings can be large; an effect the other way counts as inactive or inconclusive. Potency is the fitted concentration of half-maximal effect.

SMILES	Rab9 promoter act	SMN2 splice enh	ELG1 genotox	KinaseGlo FLuc	FLuc counter	NPC1 prom act
CCOC(=O)C1CCCN(CCC(=O)Nc2cccc(C)c2)C1 (stereo unspecified)	3.16µM*	5.8%	?	-2.1%	15.1µM*!	3.55µM*
N#Cc1c(NC(=O)CSc2ncn[nH]2)sc2c1CCCCC2	-24.6%	-74.0%	-13.8%	0.6%	7.57µM*	-18.3%
COc1ccccc1Oc1ccc(N/C=C/C(=O)c2ccco2)cc1	1.41µM*	11.2µM*	?	?	5.36µM*	3.16µM*
C/C(=N\NC(=O)c1ccccc1F)c1cccc(NC(=O)c2ccc(C)cc2)c1	?	.	?	.	2.39µM*	?
CCC(=O)OCn1nnc2ccccc2c1=O	-3.8%	-43.3%	3.4%	-2.6%	0.9%	4.6%
Cc1cccc(NC(=O)[C@H](C)NC(=O)[C@@H]2Cc3ccccc3CN2C(=O)OC(C)(C)C)c1	11.0%	.	-0.1%	.	4.0%	-0.3%
CSCc1nc2sc(C(=O)Nc3nc(C)cs3)c(C)c2c(=O)[nH]1	3.16µM*	11.2µM*	16.2%	-6.0%	?	?
COC(=O)/C(=C1/Oc2cc(C)oc(=O)c2S1)C(F)(F)F	-3.0%	-132.9%	-7.9%	1.4%	-2.3%	-14.3%
O=C(O)c1cccc(CN2C(=O)S/C(=C/c3cccc([N+](=O)[O-])c3)C2=O)c1	0.8%	.	6.5%	.	-1.0%	-1.0%
Cc1ccc2c(c1)C(N1CCCC1=O)CC(c1ccco1)N2 (stereo unspecified)	2.24µM*	12.6µM*	?	11.2µM*	1.2µM*	3.16µM*
COc1ccccc1-c1cc(C(F)(F)F)nc(N2CCN(c3ccccc3)CC2)n1	-1.9%	-17.9%	-5.2%	1.4%	5.8%	-0.7%
Cc1ccc2oc(-c3cccc(NC(=O)Cc4cccs4)c3)nc2c1	26.7%	3.9%	9.3%	-4.4%	-10.8%	11.5%
O=S(=O)(c1cc(Cl)cc(Cl)c1)N1CCCC1c1nc2ccccc2s1 (stereo unspecified)	-4.7%	-42.0%	-2.9%	2.2%	4.3%	-1.4%
Cn1cc(CN2CCN(CCO)CC2)c(-c2ccc(Oc3ccccc3)cc2)n1	-0.7%	.	-0.1%	3.2%	1.0%	-4.5%
Cc1cc(NC(=O)c2ccccc2)ncc1NC(=O)c1cccs1	3.98µM*	11.2µM*	?	11.2µM*	15.1µM*	3.55µM*
CCOC(=O)c1ccccc1OCc1cc(/C=N/n2cnnc2)ccc1OC	.	.	-4.2%	-6.5%	3.5%	-1.2%
CC(C)C(=O)Nc1cccc(NC(=S)NC(=O)c2cccs2)c1	2.82µM*	.	19.5%	.	-15.8%	2.82µM*
Cc1[nH]n(-c2ccccc2)c(=O)c1N=Nc1nccs1	10.1%	-31.7%	6.5%	-7.2%	19µM*	18.9%
O=C(NCc1ccccc1F)C1CCN(C(=O)c2sccc2-n2cccc2)CC1	-5.2%	.	-4.9%	.	1.7%	-1.3%
O=C(Oc1ccc(N2C(=O)CCC2=O)cc1)c1ccccc1Cl	0.4%	0.4%	-4.6%	-7.3%	23.9µM*	-4.5%
Cc1ccccc1C(=O)Nc1cccc(-c2ccc(N3CCOCC3)nn2)c1	3.16µM*	.	?	.	2.13µM*	?
CC(C)c1ccc(NC(=O)c2cc3sc(Cl)cc3n2C)cc1	.	-10.6%	.	.	3.38µM*	.
Cc1ccc2c(c1)COc1c3ccc(C(=O)NCCO)cc3nn1-2	1µM*	.	14.6µM*	.	4.78µM*	1.12µM*
Cc1cccc(N=Cc2cc(Br)cc(Cl)c2O)c1	-2.3%	-6.2%	-0.7%	-4.9%	?	0.3%
COc1ccc(-c2nc3ccccc3s2)cc1NC(=O)COc1cccc(C)c1	.	2.82µM*	.	.	?	.
SMILES	Rab9 promoter act	SMN2 splice enh	ELG1 genotox	KinaseGlo FLuc	FLuc counter	NPC1 prom act
Cc1cc(=O)[nH]c(SCC(=O)Nc2nnc(SCc3ccccc3)s2)n1	-0.7%	-25.7%	-6.6%	0.5%	13.5µM*	-6.1%
COc1cc(/C=N/NC(N)=O)ccc1OCC(=O)Nc1ccc(C)c(C)c1	-0.7%	7.3%	0.8%	0.2%	-2.0%	3.1%
CC1(c2nnc(-c3cccc(Cl)c3)o2)CC(c2cccc([N+](=O)[O-])c2)=NO1 (stereo unspecified)	1.0%	.	1.5%	.	1.4%	-2.3%
COc1ccc(-c2cnn3c4c(c(C)nc23)CCN4C2CCCC2)cc1OC	-9.4%	8.2%	4.1%	2.7%	-15.6%	-0.1%
C=CCSc1n[nH]c(-c2ccc(OC)cc2)n1	2µM*	14.1µM*	3.26µM*	-7.8%	15.1µM*	2.82µM*
CNS(=O)(=O)c1cccc(C(=O)OCc2csc(-c3ccccc3)n2)c1	3.2%	-2.8%	5.1%	-4.8%	?	-4.6%
COc1ccc(/C=C2\SC(=N)N(c3nccs3)C2=O)cc1OC	-0.2%	-23.3%	?	1.8%	2.13µM*	-3.1%
COc1cc(NC(=S)NC(=O)c2cccs2)ccc1NC(=O)C(C)C	27.1%	7.7%	-2.2%	-1.8%	?	18.7%
O=C(/C=C/c1ccc(N2CCCCC2)c([N+](=O)[O-])c1)c1ccc(O)cc1	?	-8.4%	20.6µM*	-1.6%	4.78µM*	?
CSc1ccc(CNC(=O)Cc2ccc(NC(=O)C3=C(C)OCCS3)cc2)cc1	?	.	13µM*	.	1.35µM*	-0.9%
COc1ccc(C)cc1NC(=O)c1cc2ccccn2n1	.	.	.	.	21.3µM*	.
O=c1c2ccccc2nnn1COc1ccc(Cl)cc1Br	3.16µM*	?	?	0.1%	23.9µM*	?
Cc1ccc2cc(NC(=O)Cc3ccccc3)ccc2n1	2µM*	.	?	.	3.38µM*	1.41µM*
COc1cc2c(cc1OC)C(C)N(C(=O)Cn1ncc3c1-c1cc(C)ccc1OC3)CC2 (stereo unspecified)	-5.7%	-33.1%	-12.4%	1.3%	5.6%	-3.9%
C=CCn1c(NC(=O)c2ccc(C)cc2)nc2ccccc21	?	.	?	.	?	2.82µM*
CCN(CC)C(=O)c1[nH]cnc1C(=O)N[C@@H](CCCCNC(=O)OC(C)(C)C)C(=O)OC(C)(C)C	0.4%	.	-3.7%	.	-1.3%	-4.3%
